{
  "source": "the supplement of paper PMC8728848",
  "experiment_in_all_cases": "glycan array binding signal (z-score within array); higher = stronger binding",
  "details_in_all_cases": "glycan notation: IUPAC condensed, linker removed",
  "key": {"[1]": {"target": "Fuc(a1-2)Gal6S(b1-4)GlcNAc", "procedure,_shortened": "(§1)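 Glycan array binding is given as a within-array Z-score, which can be read as non-binding when negative. The arrays, 3228 of them, came from the Consortium for Functional Glycomics database and were retained only where the protein sequence was available. Z-scores were averaged across arrays of the same protein sequence at different concentrations or buffers and across linkers.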"}, "[2]": {"target": "Fuc(a1-2)[Gal(a1-3)]Gal(b1-4)GlcNAc(b1-2)Man(a1-3)[Fuc(a1-2)[Gal(a1-3)]Gal(b1-4)GlcNAc(b1-2)Man(a1-6)]Man(b1-4)GlcNAc(b1-4)GlcNAc", "procedure,_shortened": "as §1"}, "[3]": {"target": "Fuc(a1-2)[GalNAc(a1-3)]Gal(b1-4)Glc", "procedure,_shortened": "as §1"}, "[4]": {"target": "Fuc(a1-3)[Gal(b1-4)]GlcNAc(b1-4)Gal(b1-4)[Fuc(a1-3)]GlcNAc", "procedure,_shortened": "as §1"}, "[5]": {"target": "Gal(a1-3)Gal(b1-3)GlcNAc(b1-2)Man(a1-3)[Gal(a1-3)Gal(b1-3)GlcNAc(b1-2)Man(a1-6)]Man(b1-4)GlcNAc(b1-4)GlcNAc", "procedure,_shortened": "as §1"}, "[6]": {"target": "Gal(b1-3)Gal", "procedure,_shortened": "as §1"}, "[7]": {"target": "Gal(b1-3)Gal(b1-4)GlcNAc(b1-2)Man(a1-3)[Gal(b1-3)Gal(b1-4)GlcNAc(b1-2)Man(a1-6)]Man(b1-4)GlcNAc(b1-4)GlcNAc", "procedure,_shortened": "as §1"}, "[8]": {"target": "Gal(b1-3)[Fuc(a1-4)]GlcNAc(b1-2)Man(a1-3)[Gal(b1-3)[Fuc(a1-4)]GlcNAc(b1-2)Man(a1-6)]Man(b1-4)GlcNAc(b1-4)GlcNAc", "procedure,_shortened": "as §1"}, "[9]": {"target": "Gal(b1-4)GalNAc(a1-3)[Fuc(a1-2)]Gal(b1-4)GlcNAc", "procedure,_shortened": "as §1"}, "[10]": {"target": "Gal(b1-4)GlcNAc(b1-2)Man(a1-3)Man(b1-4)GlcNAc(b1-4)GlcNAc", "procedure,_shortened": "as §1"}, "[11]": {"target": "Gal3S(b1-3)GalNAc", "procedure,_shortened": "as §1"}, "[12]": {"target": "Gal3S(b1-4)GlcNAc6S", "procedure,_shortened": "as §1"}, "[13]": {"target": "Gal3S6S(b1-4)GlcNAc", "procedure,_shortened": "as §1"}, "[14]": {"target": "Gal3S6S(b1-4)GlcNAc6S", "procedure,_shortened": "as §1"}, "[15]": {"target": "GlcNAc(b1-2)Gal(b1-3)GalNAc", "procedure,_shortened": "as §1"}, "[16]": {"target": "GlcNAc(b1-2)Man(a1-3)[GlcNAc(b1-2)Man(a1-6)]Man(b1-4)GlcNAc(b1-4)GlcNAc", "procedure,_shortened": "as §1"}, "[17]": {"target": "GlcNAc(b1-2)Man(a1-3)[GlcNAc(b1-2)Man(a1-6)]Man(b1-4)GlcNAc(b1-4)[Fuc(a1-6)]GlcNAc", "procedure,_shortened": "as §1"}, "[18]": {"target": "GlcNAc(b1-3)Gal(b1-3)GalNAc", "procedure,_shortened": "as §1"}, "[19]": {"target": "GlcNAc(b1-3)[GlcNAc(b1-4)][GlcNAc(b1-6)]GlcNAc", "procedure,_shortened": "as §1"}, "[20]": {"target": "GlcNAc(b1-3)[GlcNAc(b1-6)]Gal(b1-4)GlcNAc", "procedure,_shortened": "as §1"}, "[21]": {"target": "GlcNAc(b1-6)GalNAc", "procedure,_shortened": "as §1"}, "[22]": {"target": "Kdn(a2-3)Gal(b1-3)GalNAc", "procedure,_shortened": "as §1"}, "[23]": {"target": "Neu5Ac(a2-3)Gal(b1-3)GalNAc(b1-3)Gal(a1-4)Gal(b1-4)Glc", "procedure,_shortened": "as §1"}, "[24]": {"target": "Neu5Ac(a2-3)Gal(b1-3)[Fuc(a1-4)]GlcNAc", "procedure,_shortened": "as §1"}, "[25]": {"target": "Neu5Ac(a2-3)Gal(b1-4)GlcNAc6S", "procedure,_shortened": "as §1"}, "[26]": {"target": "Neu5Ac(a2-3)Gal(b1-4)[Fuc(a1-3)]GlcNAc(b1-3)GalNAc", "procedure,_shortened": "as §1"}, "[27]": {"target": "Neu5Ac(a2-3)Gal(b1-4)[Fuc(a1-3)]GlcNAc(b1-6)[Neu5Ac(a2-3)Gal(b1-3)]GalNAc", "procedure,_shortened": "as §1"}, "[28]": {"target": "Neu5Ac(a2-6)Gal(b1-4)GlcNAc(b1-3)Gal(b1-4)GlcNAc", "procedure,_shortened": "as §1"}, "[29]": {"target": "Neu5Ac(a2-6)GlcNAc(b1-4)GlcNAc(b1-4)GlcNAc", "procedure,_shortened": "as §1"}, "[30]": {"target": "Neu5Ac(a2-8)Neu5Ac", "procedure,_shortened": "as §1"}, "[31]": {"target": "Neu5Gc(a2-3)Gal(b1-3)[Fuc(a1-4)]GlcNAc", "procedure,_shortened": "as §1"}},
  "note": "This is one part of a sample in which the strongest signals are shown more often than they occur.",
  "data": [
    {"binder": "CREG (Mus musculus), O88668 (protein) MAARAPELARSLLAALLAPALVALLVSPASGRGGRDHGDWDVDRRLPPLPPREDGPRVARFVTHVSDWGSLATISTIKEVRGWPFADIISISDGPPGEGTGEPYMYLSPLQQAVSDLQENPEATLTMSLAQTVYCRNHGFDPQSPLCVHIMMSGTVTKVNKTEEDYARDSLFVRHPEMKHWPSSHNWFFAKLKISRIWVLDYFGGPKVVTPEEYFNVTLQ", "values": [
      {"measurement": "glycan array binding signal (z-score)", "setting": "[1]", "result": -0.138},
      {"measurement": "glycan array binding signal (z-score)", "setting": "[2]", "result": 2.76},
      {"measurement": "glycan array binding signal (z-score)", "setting": "[3]", "result": 0.375},
      {"measurement": "glycan array binding signal (z-score)", "setting": "[4]", "result": 2.95},
      {"measurement": "glycan array binding signal (z-score)", "setting": "[5]", "result": 3.49},
      {"measurement": "glycan array binding signal (z-score)", "setting": "[6]", "result": 0.033},
      {"measurement": "glycan array binding signal (z-score)", "setting": "[7]", "result": 0.416},
      {"measurement": "glycan array binding signal (z-score)", "setting": "[8]", "result": 6.79},
      {"measurement": "glycan array binding signal (z-score)", "setting": "[9]", "result": 0.494},
      {"measurement": "glycan array binding signal (z-score)", "setting": "[10]", "result": -0.442},
      {"measurement": "glycan array binding signal (z-score)", "setting": "[11]", "result": 0.036},
      {"measurement": "glycan array binding signal (z-score)", "setting": "[12]", "result": 0.604},
      {"measurement": "glycan array binding signal (z-score)", "setting": "[13]", "result": 1.52},
      {"measurement": "glycan array binding signal (z-score)", "setting": "[14]", "result": 2.03},
      {"measurement": "glycan array binding signal (z-score)", "setting": "[15]", "result": -0.651},
      {"measurement": "glycan array binding signal (z-score)", "setting": "[16]", "result": 0.15},
      {"measurement": "glycan array binding signal (z-score)", "setting": "[17]", "result": 3.8},
      {"measurement": "glycan array binding signal (z-score)", "setting": "[18]", "result": 3.22},
      {"measurement": "glycan array binding signal (z-score)", "setting": "[19]", "result": 2.23},
      {"measurement": "glycan array binding signal (z-score)", "setting": "[20]", "result": -0.627},
      {"measurement": "glycan array binding signal (z-score)", "setting": "[21]", "result": -0.035},
      {"measurement": "glycan array binding signal (z-score)", "setting": "[22]", "result": 0.66},
      {"measurement": "glycan array binding signal (z-score)", "setting": "[23]", "result": -0.096},
      {"measurement": "glycan array binding signal (z-score)", "setting": "[24]", "result": -0.737},
      {"measurement": "glycan array binding signal (z-score)", "setting": "[25]", "result": 1.38},
      {"measurement": "glycan array binding signal (z-score)", "setting": "[26]", "result": 3.4},
      {"measurement": "glycan array binding signal (z-score)", "setting": "[27]", "result": 4.66},
      {"measurement": "glycan array binding signal (z-score)", "setting": "[28]", "result": 0.227},
      {"measurement": "glycan array binding signal (z-score)", "setting": "[29]", "result": 0.386},
      {"measurement": "glycan array binding signal (z-score)", "setting": "[30]", "result": -0.211},
      {"measurement": "glycan array binding signal (z-score)", "setting": "[31]", "result": -0.132}
    ]}
  ]
}
